Experimental data as given in PubChem BioAssay (Tox21).
Results filed as inconclusive are left out. Entries that show only a call come without a potency. A number with no mark means an inactive call. Activity calls are given as the source filed them. Calls follow the shape of the full dose curve.

Molecular target: 5-hydroxytryptamine receptor 2A (Homo sapiens) (UniProt P28223)
Test: 5-hydroxytryptamine receptor 2A (HTR2A) small molecule antagonists, cell-based qHTS assay (AID 1963586); also: nearly all actives have a fitted effect of over 45% in size
In short: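 CHO cells stably expressing human HTR2A were plated for 18 h at 37 C, then loaded with calcium dye for 1 h. Compounds were preincubated 5 min at room temperature before DOI (4 nM solution) was added. Kinetic fluorescence was read for 3 min.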
Potency is read from the fitted curve at half-maximal effect.

5-hydroxytryptamine receptor 2A (Homo sapiens), sequence (P28223 whole entry, looked up): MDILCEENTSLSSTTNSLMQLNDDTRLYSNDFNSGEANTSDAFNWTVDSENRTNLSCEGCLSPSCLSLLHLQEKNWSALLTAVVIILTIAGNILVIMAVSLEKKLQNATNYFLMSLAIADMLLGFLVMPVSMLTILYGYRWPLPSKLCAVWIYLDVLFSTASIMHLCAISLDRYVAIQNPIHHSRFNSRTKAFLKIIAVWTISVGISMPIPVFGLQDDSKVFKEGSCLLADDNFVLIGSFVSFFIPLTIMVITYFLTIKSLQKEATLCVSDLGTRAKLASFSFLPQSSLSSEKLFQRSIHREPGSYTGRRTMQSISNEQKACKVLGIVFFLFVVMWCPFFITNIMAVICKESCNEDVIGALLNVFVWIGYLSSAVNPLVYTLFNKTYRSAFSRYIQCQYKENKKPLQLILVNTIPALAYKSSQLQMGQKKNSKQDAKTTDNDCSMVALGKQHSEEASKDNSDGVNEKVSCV

| Compound | Potency | activity, negative = inhibition |
| --- | --- | --- |
| Cc1cc(S(=O)(=O)O)c(N)cc1Cl | inactive | – |
| CCCCCCCCCCCCCCCCCO | – | -18.1% [at 12.7 µM] |
| C=C(C)CCCC(C)CCO (stereo unspecified) | inactive | – |
| O=C(NCCO[N+](=O)[O-])c1cccnc1 | inactive | – |
| C/C=C(\C)C=O | inactive | – |
| COc1cc2c(cc1N)oc1ccccc12 | inactive | – |
| CCN(CC)CCOc1ccccc1C(=O)CCc1ccccc1 | 1300 nM (active) | – |
| CC(C)NCC(O)c1ccc2ccccc2c1 (stereo unspecified) | inactive | – |
| CCC(C)N(C)C(=O)c1cc2ccccc2c(-c2ccccc2Cl)n1 (stereo unspecified) | inactive | – |
| OC(CCN1CCCC1)(c1ccccc1)C1CCCCC1 (stereo unspecified) | inactive | – |
| O=C(CCC1CCN(Cc2ccccc2)CC1)c1ccc2c(c1)NCCCC2 | 2590 nM (active) | – |
| C=C1CC[C@H]2O[C@]2(C)CC[C@@H]2[C@@H]1CC2(C)C | inactive | – |
| OCCN(CCO)c1cccc(Cl)c1 | inactive | – |
| CC(C)C[P+](C)(CC(C)C)CC(C)C | inactive | – |
| CC(C)OC(=O)c1cc2c(OCC(O)CNC(C)(C)C)cccc2[nH]1 (stereo unspecified) | inactive | – |
| CCC(=O)Nc1ccc(O)cc1 | inactive | – |
| CC1CCCCC1 | inactive | – |
| CCCCCCCCCCCCN1CCOCC1 | inactive | – |

| Compound | Potency | activity, negative = inhibition |
| --- | --- | --- |
| Cc1scc2c1N(C(=O)CN1CCN(C)CC1)c1ccccc1NC2=O | inactive | – |
| CCCCCC[C@@H](O)C/C=C\CCCCCCCC(=O)OCC(O)CO (stereo partly specified) | inactive | – |
| O=C1CCCCO1 | inactive | – |
| Cc1c(C)n(CCN(C)C)c2ccc(C(=O)OCCN(C)C)cc12 | inactive | – |
| Cc1cc(C)c(C=O)c(C)c1 | inactive | – |
| O=Cc1c(Cl)cccc1Cl | inactive | – |
| O=C1N(c2ccccc2)c2ccccc2C1(Cc1ccncc1)Cc1ccncc1 | inactive | – |
| O=C1CCCCCCCCCCC(=O)OCCO1 | inactive | – |
| c1ccc(CC2=NCCN2)cc1 | inactive | – |
| CC(C)(C)C(=O)C(=O)O | inactive | – |
| COc1ccc2[nH]c(S(=O)Cc3ncc(C)c(OC)c3C)nc2n1 (stereo unspecified) | inactive | – |
| C=CC(=O)OCCOC(=O)CCC(=O)O | inactive | – |
| [O]=[Mo](=[O])=[O] | – | -16.5% [at 12.7 µM] |
| CC(=O)Nc1ccc(S(N)(=O)=O)cc1 | inactive | – |
| CCOC(=O)c1cccnc1 | inactive | – |
| O=C(N[C@@H](Cc1ccccc1)[C@@H](O)C(=O)N1C[C@@H](O)[C@@H](O)C1)c1cc2cc(Cl)ccc2[nH]1 | inactive | – |
| CCCCCCCCc1ccc(S(=O)(=O)O)cc1 | inactive | – |
| CCCCCc1ccc(N)cc1 | inactive | – |
